In PubChem BioAssay (Tox21):
Values without a mark were called inactive. Results filed as inconclusive are left out. Where a call stands in place of a potency, no number is given. Calls of active or inactive are those of the source. Unless noted, calls come from the whole dose curve; as a rule, active = well fitted curve in the direction sought with a large enough effect in the repeat runs; inconclusive = weak or mixed curves; inactive = no such curve, though single readings can be large; an effect the other way counts as inactive or inconclusive.

How the values were obtained:
[1] = qHTS assay to identify small molecule antagonists of the sonic hedgehog signaling (Shh) pathway (AID 1259369; calls by dose curve; note: nearly all actives have a fitted effect of over 45% in size; note: potency is the fitted concentration of half-maximal effect)
Procedure, shortened: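 Read-out is luminescence from a firefly luciferase gene controlled by the Gli1 response element, in 3T3Gli1-Luc cells pre-incubated 4hr then exposed to compounds and conditioned medium for 24hr.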

[2] = qHTS assay to identify small molecule agonists of the androgen receptor (AR) signaling pathway in the presence of an antagonist - cell viability counter screen (AID 1259379);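 note: MDA-kb2 human breast cancer cells carrying an MMTV luciferase reporter; series mostly up to about 92 µM; nearly all actives have a fitted effect of over 25% in size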
Procedure, shortened: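 Each compound was tested at 15 concentrations on MDA-kb2 cells in the presence of 3.0uM nilutamide. Viability was measured by CellTiter-Fluor fluorescence after a 16 hr incubation at 37C in a CO2-free atmosphere.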

[3] = qHTS assay to identify small molecule agonists of the estrogen receptor beta (ER-beta) signaling pathway - cell viability counter screen (AID 1259380); note: nearly all actives have a fitted effect of over 30% in size
Procedure, shortened: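 Compounds dissolved in DMSO were pin-transferred onto ER-beta-UAS-bla HEK293T cells that had settled 6 hr, and exposure ran 16 hr at 37C. Following the reporter read, CellTiter-Glo luminescence after 30 min at room temperature indicated cytotoxicity.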

[4] = target: Androgen receptor (Homo sapiens) (UniProt P10275); assay: qHTS assay to identify small molecule agonists of the androgen receptor (AR) signaling pathway in the presence of an antagonist (AID 1259381; calls by dose curve; note: nearly all actives have a fitted effect of over 15% in size)
Procedure, shortened: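 Plated MDA-kb2 cells (3,000/well) were pre-incubated 5hr, given nilutamide (3.0uM final) or buffer, then dosed with compounds in DMSO at 15 concentrations. Luciferase activity was quantified by luminescence after 16hr at 37C.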

[5] = qHTS assay to identify small molecule antagonists of the estrogen receptor beta (ER-beta) signaling pathway - cell viability counter screen (AID 1259382);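 note: HEK293T cells carrying ER-beta-UAS-bla reporter stimulated with estradiol; series mostly up to about 92 µM; nearly all actives have a fitted effect of over 55% in size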
Procedure, shortened: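 CellTiter-Glo ATP luminescence measured after the LiveBLAzer read in the same wells; ER-beta-UAS-bla HEK293T cells, 16 hr compound treatment with 1nM 17-beta-estradiol agonist at 37C, 5% CO2.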

[6] = target: Estrogen receptor (Homo sapiens) (UniProt P03372); assay: qHTS assay to identify small molecule agonists of the estrogen receptor alpha (ER-alpha) signaling pathway in the presence of an antagonist (AID 1259383; calls by dose curve; note: top concentration of the series differs between compounds; nearly all actives have a fitted effect of over 15% in size)
Procedure, shortened: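 Luminescent ERE-luciferase reporter, VM7Luc4E2 cells (endogenous ER-alpha); 10.0nM ICI-182,780 final; 15-point compound titration; 22hr at 37C; ONE-Glo, 30min RT.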

[7] = qHTS assay to identify small molecule agonists or antagonists of the thyroid stimulating hormone receptor (TSHR) signaling pathway - wild type cell line counter screen (AID 1259384; calls by dose curve)
Procedure, shortened: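 Counter screen in untransfected Hek293: compounds (15-point titration, triplicate) plus phosphodiesterase inhibitor Ro20-1724 added after 18 h plating; 30 min RT. Intracellular cAMP via competitive d2/cryptate immunoassay, 1 h incubation.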

[8] = target: Thyrotropin receptor (Homo sapiens) (UniProt P16473); assay: qHTS assay to identify small molecule antagonists of the thyroid stimulating hormone receptor (TSHR) signaling pathway (AID 1259385; calls by dose curve; note: nearly all actives have a fitted effect of over 20% in size)
Procedure, shortened: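 Antagonist mode: compound-treated TSHR-expressing HEK293 cells were stimulated with 1.5 ng/mL TSH (final) in presence of Ro20-1724 for 30 min at RT. HTRF cAMP detection after 1 h; each compound tested at 15 concentrations, triplicate.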

[9] = qHTS assay to identify small molecule agonists of the estrogen receptor alpha (ER-alpha) signaling pathway in the presence of an antagonist - cell viability counter screen (AID 1259386);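 note: series mostly up to about 92 µM; cells exposed to compounds for 22 h at 37 °C before the viability read; nearly all actives have a fitted effect of over 30% in size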
Procedure, shortened: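 Using estrogen-depleted VM7Luc4E2 cells, the 15-concentration compound series was applied together with 10.0nM ICI-182,780 and incubated 22hr at 37C/5% CO2. Cell viability was then scored by CellTiter-Fluor.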

[10] = target: Progesterone receptor (Homo sapiens) (UniProt P06401); assay: qHTS assay to identify small molecule agonists of the progesterone receptor (PR) signaling pathway (AID 1346784; calls by dose curve; note: nearly all actives have a fitted effect of over 30% in size)
Procedure, shortened: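 Cells (PR-UAS-bla HEK 293T, GripTite) were plated in assay medium containing 2% charcoal-stripped FBS and incubated 6 hr. Test compounds in DMSO were added for 16 hr at 37C. FRET substrate was then loaded for 2 hr at room temperature before fluorescence reading.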

[11] = target: Progesterone receptor (Homo sapiens) (UniProt P06401); assay: qHTS assay to identify small molecule antagonists of the progesterone receptor (PR) signaling pathway (AID 1346795; active = well fitted inhibition curve with a large enough effect in the signal ratio in the repeat runs, not every such curve was filed as active; the % refers to the signal ratio; note: potency is the fitted concentration of half-maximal effect)
Procedure, shortened: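 Antagonist mode: compounds tested against 1 nM (final) promegestone stimulation in HEK293T cells expressing PR-UAS-bla reporter, 16 hr at 37C, 5% CO2; beta-lactamase activity detected via B/G FRET substrate after 2 hr at room temperature.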

[12] = qHTS assay to identify small molecule antagonists of the progesterone receptor (PR) signaling pathway - cell viability counter screen (AID 1346798); note: series mostly up to about 92 µM; nearly all actives have a fitted effect of over 50% in size
Procedure, shortened: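 Counter screen for cytotoxicity: viability of PR-UAS-bla HEK293T cells was measured with CellTiter-Glo luminescence following 16 hr compound exposure in the presence of R5020.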

[13] = qHTS assay to identify small molecule agonists of the progesterone receptor (PR) signaling pathway - cell viability counter screen (AID 1346799; calls by dose curve; note: nearly all actives have a fitted effect of over 45% in size)
Procedure, shortened: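 Cells (PR-UAS-bla HEK293T) are plated at 3,000/well in 2% charcoal-stripped FBS medium, rested 6 hr, dosed and incubated 16 hr at 37C. CellTiter-Glo is then added and luminescence measured after 30 min at room temperature.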

[14] = qHTS assay to identify small molecule antagonists of the TGF-beta/Smad signaling pathway - cell viability counter screen (AID 1346824); note: nearly all actives have a fitted effect of over 50% in size
Procedure, shortened: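 Cytotoxicity counter-screen run in the same wells as the beta-lactamase Smad reporter read: CellTiter-Glo luminescence after 30 min at room temperature. HEK 293T SBE-bla cells had 5 hr compound exposure at 37 C with TGF-beta1 (0.25 ng/mL stock).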

[15] = qHTS assay to identify small molecule agonists of the TGF-beta/Smad signaling pathway - cell viability counter screen (AID 1346829); note: top concentration of the series differs between compounds; nearly all actives have a fitted effect of over 45% in size
Procedure, shortened: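 Cytotoxicity counter screen: CellTiter-Glo luminescence (30 min, room temperature) measured in the SBE-bla HEK 293T reporter wells after 5 hr compound treatment at 37 C and the 2 hr substrate step.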

[16] = qHTS assay to identify small molecule agonists of the TGF-beta/Smad signaling pathway (AID 1346859; active = well fitted activation curve with a large enough effect in the signal ratio in the repeat runs, not every such curve was filed as active; the % refers to the signal ratio; note: series mostly up to about 77 µM)
Procedure, shortened: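 Reporter line: HEK 293T with stably integrated SBE-controlled beta-lactamase. Compound exposure lasts 5 hr at 37 C and 5% CO2; substrate loading follows for 2 hr at room temperature, with emission read at 460 and 530 nm.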

[17] = target: Thyrotropin-releasing hormone receptor (Homo sapiens) (UniProt P34981); assay: qHTS assay to identify small molecule antagonists of the thyrotropin-releasing hormone receptor (TRHR) signaling pathway (AID 1346877; active = well fitted inhibition curve with a large enough effect in the repeat runs, not every such curve was filed as active; note: series mostly up to about 51 µM)
Procedure, shortened: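 Calcium signal in dye-loaded TRHR/HEK293 cells; compounds added 5 min before TRH (1 nM final); fluorescence monitored 3 min at 1 s steps.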

[18] = target: Thyrotropin-releasing hormone receptor (Homo sapiens) (UniProt P34981); assay: qHTS assay to identify small molecule agonists of the thyrotropin-releasing hormone receptor (TRHR) signaling pathway (AID 1346891; calls by dose curve;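 note: HEK293 cells expressing TRHR with calcium dye readout; series mostly up to about 58 µM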)
Procedure, shortened: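 Cells: TRHR-Hek293, seeded and incubated 18 h. Dye loading: 2 h at 37 °C. Compound added from DMSO stock by pin tool. Read-out: kinetic calcium fluorescence over 3 min.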

[19] = target: Estrogen receptor beta (Homo sapiens) (UniProt Q92731); assay: qHTS assay to identify small molecule antagonists of the estrogen receptor beta (ER-beta) signaling pathway (AID 1259378; active = well fitted inhibition curve with a large enough effect in the signal ratio in the repeat runs, not every such curve was filed as active; the % refers to the signal ratio)
Procedure, shortened: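 Antagonist mode: compounds added to beta-lactamase reporter HEK293T ER-beta-UAS cells stimulated with E2 (1nM final), 16 hr at 37C. LiveBLAzer B/G FRET substrate, 2 hours room temperature, fluorescence read-out.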

Chain of Estrogen receptor beta (Homo sapiens) (Q92731 whole entry, looked up): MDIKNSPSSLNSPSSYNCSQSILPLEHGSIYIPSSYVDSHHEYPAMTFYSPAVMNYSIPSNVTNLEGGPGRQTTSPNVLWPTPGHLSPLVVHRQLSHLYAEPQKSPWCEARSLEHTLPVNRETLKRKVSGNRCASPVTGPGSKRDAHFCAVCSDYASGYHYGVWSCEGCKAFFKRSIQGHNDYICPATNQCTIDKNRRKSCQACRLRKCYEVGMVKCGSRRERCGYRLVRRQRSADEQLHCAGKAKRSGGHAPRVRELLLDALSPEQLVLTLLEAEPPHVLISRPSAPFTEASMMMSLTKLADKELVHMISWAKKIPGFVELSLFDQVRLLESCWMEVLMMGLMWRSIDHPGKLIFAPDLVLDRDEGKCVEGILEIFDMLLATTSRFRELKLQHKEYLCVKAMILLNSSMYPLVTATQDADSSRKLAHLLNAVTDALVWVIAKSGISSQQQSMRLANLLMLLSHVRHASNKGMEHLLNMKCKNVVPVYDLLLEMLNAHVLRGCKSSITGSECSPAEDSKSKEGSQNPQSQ
Chain of Progesterone receptor (Homo sapiens) (P06401 whole entry, looked up): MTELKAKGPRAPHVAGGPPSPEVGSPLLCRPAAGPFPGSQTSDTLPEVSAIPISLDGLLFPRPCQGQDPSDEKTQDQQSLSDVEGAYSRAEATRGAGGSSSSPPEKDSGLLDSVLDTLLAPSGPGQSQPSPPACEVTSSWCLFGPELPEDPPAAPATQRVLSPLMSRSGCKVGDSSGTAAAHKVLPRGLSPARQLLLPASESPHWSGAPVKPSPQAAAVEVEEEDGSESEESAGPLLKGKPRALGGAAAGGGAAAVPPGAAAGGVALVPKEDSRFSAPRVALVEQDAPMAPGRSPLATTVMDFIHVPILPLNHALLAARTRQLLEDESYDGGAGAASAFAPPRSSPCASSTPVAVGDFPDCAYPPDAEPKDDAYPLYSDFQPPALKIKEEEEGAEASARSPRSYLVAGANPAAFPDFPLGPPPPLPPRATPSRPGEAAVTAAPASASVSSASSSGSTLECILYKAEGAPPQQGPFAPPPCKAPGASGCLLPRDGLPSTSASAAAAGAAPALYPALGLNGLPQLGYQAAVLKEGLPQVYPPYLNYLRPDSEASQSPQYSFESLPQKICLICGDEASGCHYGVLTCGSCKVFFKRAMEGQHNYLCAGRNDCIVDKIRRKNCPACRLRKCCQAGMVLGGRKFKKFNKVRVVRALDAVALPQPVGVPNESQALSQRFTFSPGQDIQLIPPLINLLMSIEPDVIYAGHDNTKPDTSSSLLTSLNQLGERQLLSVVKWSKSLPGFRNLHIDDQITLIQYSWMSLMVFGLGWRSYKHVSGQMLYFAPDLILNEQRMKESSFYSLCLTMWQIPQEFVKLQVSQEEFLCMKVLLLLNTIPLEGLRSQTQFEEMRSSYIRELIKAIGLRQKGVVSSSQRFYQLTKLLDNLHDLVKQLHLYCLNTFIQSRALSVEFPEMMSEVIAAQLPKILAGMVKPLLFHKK
Chain of Androgen receptor (Homo sapiens) (P10275 whole entry, looked up): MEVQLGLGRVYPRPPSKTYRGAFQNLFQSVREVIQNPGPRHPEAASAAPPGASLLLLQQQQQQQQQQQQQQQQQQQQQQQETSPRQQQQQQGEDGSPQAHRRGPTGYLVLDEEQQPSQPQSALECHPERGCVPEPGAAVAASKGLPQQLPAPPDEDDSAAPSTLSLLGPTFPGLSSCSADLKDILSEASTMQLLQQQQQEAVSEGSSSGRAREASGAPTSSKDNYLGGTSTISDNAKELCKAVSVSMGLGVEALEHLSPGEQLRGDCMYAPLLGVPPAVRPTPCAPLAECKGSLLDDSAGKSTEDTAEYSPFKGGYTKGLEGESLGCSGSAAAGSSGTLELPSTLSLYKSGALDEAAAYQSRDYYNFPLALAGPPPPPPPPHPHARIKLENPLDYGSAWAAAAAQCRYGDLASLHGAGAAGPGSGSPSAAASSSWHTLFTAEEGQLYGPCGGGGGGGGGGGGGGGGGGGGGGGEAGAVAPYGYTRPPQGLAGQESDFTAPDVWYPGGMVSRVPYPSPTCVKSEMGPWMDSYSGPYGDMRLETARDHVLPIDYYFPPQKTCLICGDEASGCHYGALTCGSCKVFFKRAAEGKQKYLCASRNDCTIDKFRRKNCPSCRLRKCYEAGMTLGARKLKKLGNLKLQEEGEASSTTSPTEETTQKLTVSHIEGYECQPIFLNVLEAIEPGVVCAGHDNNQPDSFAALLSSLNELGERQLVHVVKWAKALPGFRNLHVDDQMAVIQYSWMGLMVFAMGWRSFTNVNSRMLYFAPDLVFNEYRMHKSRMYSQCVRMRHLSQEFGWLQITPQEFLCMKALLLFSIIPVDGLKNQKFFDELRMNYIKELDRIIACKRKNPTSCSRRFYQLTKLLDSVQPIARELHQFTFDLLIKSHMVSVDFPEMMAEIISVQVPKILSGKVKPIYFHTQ
Chain of Thyrotropin receptor (Homo sapiens) (P16473 whole entry, looked up): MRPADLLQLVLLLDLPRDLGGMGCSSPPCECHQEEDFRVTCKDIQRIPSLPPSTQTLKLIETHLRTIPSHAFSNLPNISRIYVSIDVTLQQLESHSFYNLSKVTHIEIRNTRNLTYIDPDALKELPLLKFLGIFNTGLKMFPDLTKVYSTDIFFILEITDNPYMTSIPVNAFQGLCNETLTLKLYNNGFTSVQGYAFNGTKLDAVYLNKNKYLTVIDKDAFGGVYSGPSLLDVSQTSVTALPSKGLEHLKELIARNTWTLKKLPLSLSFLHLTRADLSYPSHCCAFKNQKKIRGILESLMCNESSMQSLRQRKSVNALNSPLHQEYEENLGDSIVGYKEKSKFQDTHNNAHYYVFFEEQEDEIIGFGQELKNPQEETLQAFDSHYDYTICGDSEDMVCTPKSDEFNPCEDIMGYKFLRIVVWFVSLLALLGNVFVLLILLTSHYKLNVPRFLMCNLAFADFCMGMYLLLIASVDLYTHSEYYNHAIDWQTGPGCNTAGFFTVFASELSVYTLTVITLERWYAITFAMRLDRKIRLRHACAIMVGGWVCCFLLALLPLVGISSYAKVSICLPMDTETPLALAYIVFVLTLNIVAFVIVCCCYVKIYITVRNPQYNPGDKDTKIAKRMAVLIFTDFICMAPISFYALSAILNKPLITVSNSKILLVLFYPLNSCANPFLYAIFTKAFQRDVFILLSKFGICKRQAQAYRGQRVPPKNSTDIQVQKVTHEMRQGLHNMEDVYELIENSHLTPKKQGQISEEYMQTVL
Chain of Estrogen receptor (Homo sapiens) (P03372 whole entry, looked up): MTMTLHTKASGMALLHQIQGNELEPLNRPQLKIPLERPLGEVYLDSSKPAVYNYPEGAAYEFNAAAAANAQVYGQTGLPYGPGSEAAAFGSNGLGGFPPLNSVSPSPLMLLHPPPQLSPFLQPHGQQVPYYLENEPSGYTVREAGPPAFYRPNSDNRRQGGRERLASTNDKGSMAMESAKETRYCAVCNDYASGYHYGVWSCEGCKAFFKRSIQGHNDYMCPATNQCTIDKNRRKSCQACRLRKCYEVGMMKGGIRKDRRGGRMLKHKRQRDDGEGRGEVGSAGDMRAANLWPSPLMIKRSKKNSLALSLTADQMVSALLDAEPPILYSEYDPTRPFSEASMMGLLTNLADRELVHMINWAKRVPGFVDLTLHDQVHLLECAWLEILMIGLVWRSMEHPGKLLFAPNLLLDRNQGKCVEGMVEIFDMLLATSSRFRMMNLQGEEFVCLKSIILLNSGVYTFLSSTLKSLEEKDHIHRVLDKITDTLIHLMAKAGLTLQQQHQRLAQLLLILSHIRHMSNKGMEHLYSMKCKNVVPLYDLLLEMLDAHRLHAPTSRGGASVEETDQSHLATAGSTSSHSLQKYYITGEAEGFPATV
Chain of Thyrotropin-releasing hormone receptor (Homo sapiens) (P34981 whole entry, looked up): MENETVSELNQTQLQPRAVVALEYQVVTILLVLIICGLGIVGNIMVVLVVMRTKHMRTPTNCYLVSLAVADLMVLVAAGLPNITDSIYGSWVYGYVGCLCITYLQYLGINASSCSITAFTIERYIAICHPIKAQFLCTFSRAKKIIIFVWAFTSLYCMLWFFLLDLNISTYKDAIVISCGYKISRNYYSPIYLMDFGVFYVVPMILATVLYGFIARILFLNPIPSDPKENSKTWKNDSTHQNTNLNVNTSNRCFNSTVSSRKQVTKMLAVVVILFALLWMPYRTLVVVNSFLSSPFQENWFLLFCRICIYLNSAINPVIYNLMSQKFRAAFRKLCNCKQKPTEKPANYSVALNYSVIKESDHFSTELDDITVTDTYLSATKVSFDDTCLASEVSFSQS

| SMILES | Potency [1] | Potency [2] | Potency [3] | Potency [4] | outcome [5] | Potency [6] | outcome [7] | Potency [8] | Potency [9] | Potency [10] | Potency [11] | Potency [12] | Potency [13] | outcome [14] | outcome [15] | outcome [16] | outcome [17] | Potency [18] | Potency [19] |
| --- | --- | --- | --- | --- | --- | --- | --- | --- | --- | --- | --- | --- | --- | --- | --- | --- | --- | --- | --- |
| CC(C)(C)c1cccc(O)c1 | inactive | inactive | inactive | inactive | inactive | inactive | inactive | inactive | inactive | inactive | inactive | inactive | inactive | inactive | inactive | inactive | inactive | inactive |  |
| C=C(C)C(=O)OCCOP(=O)(O)O | inactive | inactive | inactive |  | inactive | inactive | inactive | inactive | inactive | inactive |  |  | inactive | inactive | inactive | inactive | inactive | inactive | inactive |
| CCCOCCC | inactive | inactive | inactive |  | inactive | inactive | inactive | inactive | inactive | inactive | inactive | inactive |  | inactive | inactive | inactive | inactive | inactive |  |
| CC(=O)O[C@H]1CC[C@@]2(C)C(=CC[C@@H]3[C@@H]2CC[C@]2(C)C(C(C)=O)=CC[C@@H]32)C1 | inactive | inactive |  | inactive | inactive | inactive | inactive |  |  | inactive |  | inactive | inactive | inactive | inactive |  | inactive | inactive | inactive |
| Cc1ccc([N+](=O)[O-])c(N)c1 | 18.9 µM (active) |  | inactive |  | inactive |  | inactive | inactive | inactive |  | 59.6 µM (active) |  | inactive | inactive | inactive | inactive | inactive | inactive | inactive |
| CC1(C)S[C@@H]2[C@H](NC(=O)C(C(=O)O)c3ccccc3)C(=O)N2[C@H]1C(=O)O (stereo not given in full) | inactive | inactive | inactive |  | inactive |  |  |  | inactive | inactive | inactive | inactive | inactive | inactive | inactive | inactive | inactive | inactive | inactive |
| O=CCCc1ccccc1 | inactive | inactive | inactive |  | inactive |  |  |  |  | inactive | inactive |  | inactive | inactive | inactive | inactive |  |  | inactive |
| CC(C)S | inactive | inactive | inactive |  | inactive | inactive | inactive | inactive | inactive | inactive |  | inactive | inactive | inactive | inactive | inactive | inactive | inactive |  |
| CCOC(=O)NCCC[Si](OCC)(OCC)OCC | inactive | inactive | inactive |  | inactive | inactive | inactive | inactive |  | inactive | inactive |  | inactive | inactive | inactive | inactive | inactive | inactive | inactive |
| Cc1c(N)cccc1N | inactive | inactive | inactive |  | inactive |  | inactive | inactive | inactive | inactive | inactive | inactive |  | inactive | inactive | inactive | inactive | inactive | inactive |
| CCCCCCCOC(=O)CCC | inactive | inactive | inactive |  | inactive | inactive | inactive | inactive | inactive | inactive | inactive | inactive | inactive |  | inactive | inactive |  |  | inactive |
| Cc1onc(-c2ccccc2)c1C(=O)Cl | inactive | inactive | inactive |  | inactive |  | inactive | inactive | inactive | inactive |  | inactive | inactive | inactive | inactive | inactive | inactive | inactive | inactive |
| NCCCN1CCN(CCCN)CC1 | inactive | inactive | inactive | inactive | inactive | inactive | inactive | inactive | inactive | inactive | inactive |  | inactive | inactive | inactive | inactive | inactive | inactive |  |
